# According to PubChem BioAssay (Tox21):
# “And” between values parts separate entries of the source, which are not always exact repeats. Equal values may be shown once. Records with an inconclusive call do not appear. Entries that show only a call come without a potency. The source made the active and inactive calls. Calls come from the whole dose curve; as a rule, active = well fitted cell-killing curve with a large enough effect in the repeat runs; inconclusive = weak or mixed curves, or effect the other way; inactive = no such curve, though single readings can be large or run the other way.
# Test: qHTS assay to identify small molecule antagonists of the glucocorticoid receptor (GR) signaling pathway - cell viability counter screen (AID 720693); note: nearly all actives have a fitted effect of over 55% in size
# Settings: GR-bla HeLa viability, CellTiter-Glo luminescence, 18 h, with 5 nM dexamethasone present; series mostly up to 58.5 µM
# Description: National Center for Advancing Translational Sciences [NCATS]
# NIH Chemical Genomics Center [NCGC]
# U.S. Environmental Protection Agency [EPA]
# National Institutes of Environmental Health Sciences [NIEHS]
# National Toxicology Program [NTP]
# U.S. Food and Drug Administration [FDA]
# The Glucocorticoid receptor (GR) is one of the members of the nuclear receptor family of ligand-dependent transcription factors. GR plays a critical role in carbohydrate, protein and lipid metabolisms and programmed cell death. CellSensor GR-bla HeLa cell line (Invitrogen) contains a beta-lactamase reporter gene under the control of the glucocorticoid response element stably integrated into HeLa cells, a cervical cancer cell line that expresses glucocorticoid receptor. The activation of the reporter gene under culture conditions can be detected by fluorescence intensity. This cell line has been used to screen the Tox21 10K compound library and to identify the compounds that inhibit the GR signaling. The cytotoxicity of the Tox21 compound library against the GR-bla HeLa cell line was tested in parallel by measuring the cell viability using CellTiter-Glo assay in the same wells.
# Tox21 Assay Protocol Summary:
# The GR-bla HeLa cells were dispensed at 1500 cells/5 ul/well in 1536-well black wall/clear bottom plates using a Multidrop Combi (ThermoFisher Scientific, Waltham, MA) dispenser. After the assay plates were incubated at a 37 C/5% CO2 incubator for 4 hours, 23 nL of compounds dissolved in DMSO, positive controls or DMSO only was transferred to the assay plate by a pintool station (Kalypsys, San Diego, CA), followed by addition of 1 uL of dexamethasone (5 nM, final concentration in the well). The plates were incubated at 37 C for 18 hours. After 1 uL of LiveBLAzerTM B/G FRET substrate was added using a Flying Reagent Dispenser (Aurora Discovery, San Diego, CA), the plates were incubated at room temperature (RT) for 2 hours, and fluorescence intensity was measured by an Envision plate reader (PerkinElmer, Shelton, CT). After measurement of bla assay, 3 ul CellTiter-Glo (Promega, Madison, WI) was added to measure the cytotoxicity and the plates were then incubated at RT for 30 min. The luminescence was measured using a ViewLux (Perkin Elmer) plate reader.
# Potency is the fitted concentration of half-maximal effect.
row,SMILES,Potency
1,CCCC1CCCCN1 (stereo not given),inactive
2,Cc1nc2ccccc2c(=O)n1-c1ccccc1Cl,inactive
3,CC[N+]1(C)CCCC(OC(=O)C(O)(c2ccccc2)c2ccccc2)C1 (stereo not given),inactive
4,FC(F)OC(F)(F)C(F)Cl (stereo not given),inactive
5,C=CC(C)(CCC=C(C)C)OC(=O)c1ccccc1N (stereo not given),inactive
6,C=CCc1ccc(OC(=O)Cc2ccccc2)c(OC)c1,inactive
7,O=C(NC(=O)c1cc(F)c(F)cc1Cl)Nc1cc(F)ccc1N1CCC(C(=O)O)CC1,inactive
8,CCOP(=S)(S)OCC,inactive
9,c1ccc2c(c1)-c1cccc3cccc-2c13,inactive
10,C[CH2][Hg][S]c1ccccc1C(=O)O,7.56 µM (active) and 6.16 µM (active)
11,C=C(C)C(=O)OCCCCOC(=O)C(=C)C,inactive
12,CNC(=O)Oc1cccc(N=CN(C)C)c1,inactive
13,Nc1ccc2c(c1)Cc1ccccc1-2,inactive
14,CCC1(CCC(C)C)C(=O)NC(=O)NC1=O,inactive
15,CC(C)(C)c1ccc(CCOc2ncnc3ccccc23)cc1,inactive
16,Nc1cccc2ccccc12,inactive
17,O=C1CC[C@@]2(O)[C@H]3Cc4ccc(O)c5c4[C@@]2(CCN3CC2CC2)[C@H]1O5,inactive
18,CC(=O)OC(c1ccccc1)C(Cl)(Cl)Cl (stereo not given),inactive
19,CC(C)(C)NCC(O)c1cc(Cl)c(N)c(C(F)(F)F)c1 (stereo not given),inactive
20,CCN(C(C)=O)c1cccc(-c2ccnc3c(C#N)cnn23)c1,inactive

row,SMILES,Potency
1,C[N+]1(CCC(C(N)=O)(c2ccccc2)c2ccccc2)CCCCC1,inactive
2,CCCCCCCCCCCCCCCl,inactive
3,CCCC[N+]1(C)[C@@H]2CC(OC(=O)[C@H](CO)c3ccccc3)C[C@H]1[C@@H]1O[C@@H]12 (stereo not given in full),inactive
4,CCCN(CCC)C(=O)Cc1c(-c2ccc(Cl)cc2)nc2ccc(Cl)cn12,inactive
5,CCOP(=O)(O)C(N)=O,inactive
6,O=C(Cc1ccccc1)c1ccccc1,inactive
7,Nc1cc(Cl)cc(C(=O)O)c1Cl,inactive
8,CN(C)c1ccc(N=O)cc1,39 µM (active) and 43.6 µM (active)
9,Nc1c(Br)cc(Br)c2c1C(=O)c1ccccc1C2=O,inactive
10,COC1CC(=C(c2cccs2)c2cccs2)C[N+](C)(C)C1 (stereo not given),inactive
11,COc1ccc(C(=O)c2c(C)n(CCN3CCOCC3)c3ccccc23)cc1,inactive
12,CCOP(=S)(OCC)Oc1ccc(S(C)=O)cc1 (stereo not given),inactive
13,NP(N)(=O)NC(=O)c1ccc(F)cc1,inactive
14,CCCCCBr,inactive
15,CCOC(=O)c1cncn1C(C)c1ccccc1 (stereo not given),inactive
16,COP(=O)(OC)OC(Br)C(Cl)(Cl)Br (stereo not given),inactive
17,C=C(Cl)Cl,inactive
18,O=S(=O)(Cl)Cl,inactive
19,CCCN(CCC)c1c([N+](=O)[O-])cc(C(C)C)cc1[N+](=O)[O-],inactive
20,CC(C)C1(C)N=C(c2ncccc2C(=O)O)NC1=O (stereo not given),inactive
